A selection: hits, their analogues and other compounds. The true share with any hit is near 1.8%.
LYPLA2 inh: LYPLA2 inhibitors, primary screen, counter-screen for PME1 inhibitor project, biochemical, fluorescence polarization, FP-Rh probe ABPP; 320,000 compounds, 0.38% hits; recombinant LYPLA2; inhibition, % at 5.9 µM;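 active = inhibition above the screen-wide mean plus 3 SD, limit set per campaign, cut at about 26% in these data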;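 also: 0% = LYPLA2 with DMSO and 100% = wells lacking LYPLA2 enzyme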
GSTO1 counter: inhibitors of recombinant GSTO1, primary screen, counter-screen for RBBP9 inhibitor project, biochemical, fluorescence polarization; Glutathione S-transferase omega-1 (Homo sapiens), P78417; activity-based probe fluorescence polarization; inhibition, % at 5.96 µM; 300,000 compounds, 1.1% hits; AID 1974, 2009;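 active = inhibition above the campaign mean inhibition plus 3 SD, cut at about 35% in these data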;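 also: 0% = GSTO1-1 with DMSO and 100% = wells lacking GSTO1-1 enzyme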
Target sequence (P78417 whole entry, looked up): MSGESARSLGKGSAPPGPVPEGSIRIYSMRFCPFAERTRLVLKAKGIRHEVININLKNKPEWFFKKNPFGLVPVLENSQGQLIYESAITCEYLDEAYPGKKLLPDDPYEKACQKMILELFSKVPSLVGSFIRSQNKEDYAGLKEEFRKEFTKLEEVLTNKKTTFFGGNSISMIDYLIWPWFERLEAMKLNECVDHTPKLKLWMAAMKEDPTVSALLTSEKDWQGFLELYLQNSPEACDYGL
PAD4 FP inh: human PAD4 inhibitors, primary screen, biochemical, fluorescence polarization, 1536-well format | Protein-arginine deiminase type-4 (Homo sapiens), Q9UM07 | inhibition, % at 6.36 µM | recombinant PAD4, RCA probe fluorescence polarization | 330,000 compounds, 0.41% hits;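 active = percent inhibition above a cutoff equal to the mean of all tested compounds plus 3 SD, cut at about 15% in these data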;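 also: 0% = PAD4 with RCA probe and DMSO and 100% = probe without PAD4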
PME-1 primary: PME-1 inhibitors via competitive probe labeling, primary screen, biochemical, fluorescence polarization, FP-Rh probe, HTS. 320,000 compounds, 0.53% hits. inhibition, % at 5.9 µM. AID 2130, 2009. Protein phosphatase methylesterase 1 (Homo sapiens), Q9Y570. recombinant PME-1;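 active = inhibition above the campaign mean of all compounds plus 3 SD, cut at about 26% in these data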;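 also: competitive labeling of PME-1 active site by serine hydrolase directed probe; 0% = PME-1 with DMSO and 100% = wells lacking PME-1 enzyme; inhibitors block probe labeling so polarization falls and inhibition rises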
LYPLA1 inh: LYPLA1 inhibitors, primary screen, counter-screen for PME1 inhibitor project, biochemical, fluorescence polarization, FP-Rh probe ABPP. recombinant LYPLA1. inhibition, % at 5.9 µM. 320,000 compounds, 0.16% hits. AID 2174, 2009;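 active = inhibition above the mean of all tested compounds plus 3 SD, set per campaign, cut at about 14% in these data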;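 also: inhibitors block serine hydrolase probe labeling of LYPLA1 so polarization falls; 0% = enzyme with DMSO and 100% = wells lacking LYPLA1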
Target sequence (O75608 whole entry, looked up): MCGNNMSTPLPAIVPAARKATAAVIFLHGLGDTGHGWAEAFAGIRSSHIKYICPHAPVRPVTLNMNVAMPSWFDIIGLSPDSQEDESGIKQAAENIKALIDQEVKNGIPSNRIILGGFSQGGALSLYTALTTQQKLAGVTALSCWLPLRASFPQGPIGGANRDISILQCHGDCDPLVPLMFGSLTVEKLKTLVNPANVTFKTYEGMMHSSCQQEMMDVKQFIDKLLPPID
Fam108B counter: mouse Fam108B serine hydrolase inhibitors, primary screen, counter-screen for RBBP9 inhibitor project, biochemical, fluorescence polarization. recombinant Fam108B, FP-Rh probe fluorescence polarization. inhibition, % at 9.51 µM. 300,000 compounds, 0.33% hits;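 active = inhibition above the screen mean inhibition plus 3 SD, computed separately per campaign, cut at about 18% in these data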;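 also: inhibitors lower polarization as less probe binds the enzyme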
Fam108b confirm: mouse Fam108b serine hydrolase inhibitors, confirmation, counter-screen for RBBP9 inhibitor project, biochemical, fluorescence polarization, triplicate; shares compounds with Fam108B counter; recombinant Fam108b, FP-Rh probe fluorescence polarization; inhibition, % at 9.51 µM; 930 compounds, 44% hits;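 active = inhibition above a limit from the primary screen, the mean over all compounds plus 3 SD, cut at about 19% in these data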;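 also: 0% = median of active Fam108b wells and 100% = catalytically dead S170A mutant; inhibitors free the probe so polarization falls as inhibition rises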
Fam108b ABPP HTS: inhibition of mouse Fam108b by HTS hits, late-stage follow-up, biochemical, gel-based ABPP, soluble recombinant form. shares compounds with Fam108B counter. 260 compounds, 44% hits. inhibition, % at 20 µM. fluorophosphonate probe; in the data active = inhibition above about 40%
GSTO1 inh conf: GSTO1 inhibitor hit confirmation, counter-screen for RBBP9 inhibitor project, biochemical, fluorescence polarization, triplicate; shares compounds with GSTO1 counter; recombinant GSTO1, probe fluorescence polarization; inhibition, % at 5.96 µM; 2,400 compounds, 54% hits; AID 2176, 2009;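 active = inhibition above the primary screen's cutoff, its mean inhibition plus 3 SD, cut at about 35% in these data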;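 also: loss of polarization as inhibitors block binding of rhodamine sulfonate ester activity probe; 0% = GSTO1 with DMSO and 100% = wells lacking GSTO1 enzyme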
LYPLA1 conf: LYPLA1 inhibitors, retest, confirmation, counter-screen for PME1 inhibitor project, biochemical, fluorescence polarization, FP-Rh probe ABPP. inhibition, % at 5.9 µM. recombinant LYPLA1. shares compounds with LYPLA1 inh. 480 compounds, 69% hits;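 active = mean inhibition across replicates above the hit cutoff set in the primary screen, cut at about 15% in these data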;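 also: loss of FP-Rh probe labeling of LYPLA1 seen as lower polarization; 0% = LYPLA1 with DMSO and 100% = wells lacking LYPLA1 enzyme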
LYPLA2 conf: LYPLA2 inhibitors, retest, confirmation, counter-screen for PME1 inhibitor project, biochemical, fluorescence polarization, FP-Rh probe ABPP | 1,100 compounds, 72% hits | inhibition, % at 5.9 µM | shares compounds with LYPLA2 inh | recombinant LYPLA2;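 active = mean inhibition across replicates above the hit cutoff set in the primary screen, cut at about 26% in these data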;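 also: blocked labeling of the enzyme by serine hydrolase FP-Rh probe lowers polarization; 0% = enzyme with DMSO and 100% = wells lacking LYPLA2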
PAD4 confirm: human PAD4 inhibitors, confirmation, biochemical, fluorescence polarization; 1,200 compounds, 28% hits; AID 488796, 2010; inhibition, % at 6.36 µM; recombinant PAD4, RCA probe fluorescence polarization; shares compounds with PAD4 FP inh;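 active = mean inhibition across replicates above the hit cutoff set by the earlier primary screen, cut at about 15% in these data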;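 also: inhibitors block active-site labeling by the probe so polarization falls; 0% = PAD4 with probe and DMSO and 100% = probe without PAD4 enzyme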
The depositor's hits bear a star.

`COc1ccc(C2C(C#N)=C(N)Oc3c2c(-c2ccccc2)nn3-c2ccccc2)c(OC)c1OC` (stereo unspecified) gave LYPLA2 inh 10, GSTO1 counter 47*, PAD4 FP inh 25*, PME-1 primary 6, LYPLA1 inh -3, Fam108B counter 6, GSTO1 inh conf 16 and PAD4 confirm 3.
For CCn1c(CSc2nnc(-c3ccncc3)n2CCOC)nc2cc(C(=O)O)ccc21 the results were LYPLA2 inh 39*, GSTO1 counter 20, PAD4 FP inh 48*, PME-1 primary 32*, LYPLA1 inh 31*, Fam108B counter 25*, Fam108b confirm 35*, Fam108b ABPP HTS 25, LYPLA1 conf 34*, LYPLA2 conf 34* and PAD4 confirm 58*.
Screening Cn1c(=O)c(Nc2ccc(Cl)cc2)c2c3c(cccc31)C(=O)c1ccccc1-2 returned LYPLA2 inh 33*, GSTO1 counter 19, PAD4 FP inh 33*, PME-1 primary 31*, LYPLA1 inh 20*, Fam108B counter 32*, Fam108b confirm 34*, Fam108b ABPP HTS 0, LYPLA1 conf 34*, LYPLA2 conf 25 and PAD4 confirm 50*.
`COc1cc(OC)cc(C(=O)NCCNC(=O)c2ccco2)c1` gave LYPLA2 inh 3, GSTO1 counter 17, PAD4 FP inh 2, PME-1 primary 0, LYPLA1 inh -2 and Fam108B counter 0.
`COc1ccc(/C=N/NC(=O)c2ccc(CN3C(=O)c4cccc5cccc3c45)cc2)cc1O` gave LYPLA2 inh -3, GSTO1 counter 6, PAD4 FP inh -2, PME-1 primary -2, LYPLA1 inh -25 and Fam108B counter 9.
`COCCn1c(SCC(=O)NC(=O)NCc2ccccc2)nc2ccccc2c1=O` gave LYPLA2 inh -6, PAD4 FP inh 5, PME-1 primary -1 and LYPLA1 inh -2.
For O=C1C(Cl)=C(N2CCN(c3ccccc3[N+](=O)[O-])CC2)C(=O)c2ccccc21 the results were LYPLA2 inh 16, GSTO1 counter 82*, PAD4 FP inh 29*, PME-1 primary 25, LYPLA1 inh 1, Fam108B counter 30*, Fam108b confirm 32*, Fam108b ABPP HTS 5, GSTO1 inh conf 88* and PAD4 confirm 8.
